Source: PubChem BioAssay
This is a sample that favours compounds with a hit; in the whole collection about 21% have one here.
CHX counter = Cycloheximide Counterscreen for Small Molecule Inhibitors of Shiga Toxin. cell reporter, cycloheximide protein synthesis inhibition counterscreen. max response, %. 12% of 300,000 active. AID 2314, 2010; in the data active means max response mostly above about 13%, no sharp cut-off; inactive means mostly below about 14%; further: read at 38.3 µM for the half of the compounds with a filed dose; 0% is about no effect
Pf growth 48h = Primary qHTS for delayed death inhibitors of the malarial parasite plastid, 48 hour incubation | 5.9% of 310,000 active | P. falciparum luciferase growth in erythrocytes, 48 h | Potency, µM (highest dose often 28.7 µM), for inactives: at the top dose activity change, negative = inhibition, hits mostly inhibitors; active means well fitted inhibition curve with a large enough effect; inconclusive means small, poorly fitted or top-dose-only effect, or another doubt; inactive means no such curve, though single readings can be large or run the other way; further: potency means the concentration at half of the fitted maximal effect; on the % scale 0 is the no-effect control and ±100 the full control effect
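Luciferase-expressing parasites in RBCs, 2% Hct / 0.1% parasitemia final; RPMI 1640 + 0.5% Albumax; 37 C, 5% CO2, one generation; luminescence read-out, lower signal = inhibition.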
NS1 inh = qHTS Assay for Inhibitors of Influenza NS1 Protein Function; Potency, µM (highest dose often 46.1 µM), inactives show at the top dose activity, positive = more growth; 0.4% of 270,000 active; AID 2326, 2010; further: potency means the concentration at half of the fitted maximal effect; actives are rising curves; nearly all actives have a fitted effect of over 50% in size
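S. cerevisiae expressing influenza A NS1, grown in glucose, washed, then diluted 1:100 into pH 6.0 -URA galactose medium with 23 nl compound. Growth recovery read as OD600; NS1-free strain serves as control.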
Shiga toxin inh = A qHTS for Small Molecule Inhibitors of Shiga Toxin | Vero cells, Shiga toxin protein synthesis inhibition reporter | inhibition, % at 38.7 µM | 9.2% of 290,000 active | AID 2315, 2010; in the data active means inhibition mostly above about 28%, no sharp cut-off; inactive means mostly below about 43%; further: 0% is about no effect
Pf growth 96h = Primary qHTS for delayed death inhibitors of the malarial parasite plastid, 96 hour incubation; P. falciparum luciferase reporter growth, 96 h; Potency, µM (highest dose often 28.7 µM), inactives show at the top dose activity change, negative = inhibition, hits mostly inhibitors; 6.9% of 320,000 active; AID 504834, 2011; active means well fitted inhibition curve with a large enough effect; inconclusive means small, poorly fitted or top-dose-only effect, or another doubt; inactive means no such curve, though single readings can be large or run the other way; further: potency means the concentration at half of the fitted maximal effect; on the % scale 0 is the no-effect control and ±100 the full control effect
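P. falciparum expressing integrated firefly luciferase grown in erythrocytes (2% hematocrit, 0.05% parasitemia final) with compounds for 96 hours at 37 C, 5% CO2. Growth inhibition read as loss of luminescence after adding luciferase detection reagent.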
SARS PLpro yeast = qHTS of Yeast-based Assay for SARS-CoV PLP. S. cerevisiae expressing SARS-CoV PLpro, growth rescue. 0.19% of 330,000 active. Potency, µM (titrated, usually from 32.9 µM), without a hit: at the top dose activity, positive = growth rescue, hits mostly activators. AID 485353, 2010; further: potency means the concentration at half of the fitted maximal effect; 0% is about no effect; nearly all actives have a fitted effect of over 55% in size
An asterisk follows results filed as active; ? = inconclusive; / = not tested or not shown; + = active, no number; [ ] = dose if it differs, or a comment. Unless noted, the call rests on the fitted dose curve.

SMILES | CHX counter | Pf growth 48h | NS1 inh | Shiga toxin inh | Pf growth 96h | SARS PLpro yeast
Cc1ccc(-n2c(SCC(=O)N3CCOCC3)nnc2-c2cccnc2)cc1C | -2 | 0% | 0% | 5 | ? | -1%
CCOC(=O)c1cc(C(=O)c2ccccc2O)cn2c(=O)c3c(C)c(C)sc3nc12 | -3 | 9% | 2% | -14 | 14% | -1%
COc1cccc(NC(=O)N2CCC(NC(=O)C3CCCCC3)CC2)c1 | -5 | 7% | -6% | -17 | 1% | -2%
COc1ccc(Cl)cc1NS(=O)(=O)c1cccc(C(=O)NCC2(N(C)C)CCCCC2)c1 | 3 | ? | -10% | -12 | 15µM* | -4%
Cc1cccc(N2N=C(C(=O)O)CCC2=O)c1 | 1 | 9.3µM* | 2% | -8 | ? | -1%
CCOc1cc(C2CC(=O)NC3=C2C(=O)C(C(=O)OC)C(C)C3)cc(Cl)c1O (stereo unspecified) | 2 | 1.2µM* | -4% | -12 | -43% | 5%
Cc1nnc(NC(=O)CCn2cnc3ccccc3c2=O)s1 | -4 | 7% | 6% | 2 | 2% | -1%
Cc1cc(OCC(=O)Nc2sc3c(c2C#N)CC(C)(C)NC3(C)C)c(C(C)C)cc1Cl | -3 | 13µM* | 5% | -8 | 7.4µM* | 6%
CCOC(=O)c1csc(-c2snnc2C)n1 | 20 | 116% | -1% | 30 | 30% | 1%
O=C(NCc1ccccc1)/C(=N\O)c1ccccc1 | 21* | 86% | 0% | 54* | 9% | 0%
Clc1ccccc1C1NCc2ccccc2-n2cccc21 (stereo unspecified) | 1 | -10% | / | -11 | ? | 4%
COc1ccccc1C(=O)Nc1cc(C)on1 | 45* | 109% | -10% | / | 16% | -6%
COC(=O)C1=C(c2ccccc2OCc2ccccc2)C[C@@H]2CC[C@H]1N2C(=O)NCc1ccccc1 | / | 10µM* | / | / | 4.1µM* | 2%
COc1ccc(-c2nnc(SCC(=O)c3ccc[nH]3)o2)cc1 | 36* | 171% | 0% | 151* | / | ?
CC(=O)O[C@H]1C(=O)[C@@]2(C)[C@H]([C@H](OC(=O)c3ccccc3)[C@]3(O)C[C@H](OC(=O)[C@H](O)C(NC(=O)c4ccccc4)c4ccccc4)C(C)=C1C3(C)C)[C@]1(OC(C)=O)CO[C@@H]1C[C@@H]2O (stereo partly specified) | 2 | 0.1µM* | -38% | 1 | 0.074µM* | 0%
CC(=O)Oc1cccc(C(=O)Nc2ccc(NC(=O)c3cccs3)cc2)c1 | 42* | 31% | 10% | 163* | -17% | 3%
CCOC(=O)Nc1ccc2c(CN3CCN(S(=O)(=O)c4ccc(C(C)C)cc4)CC3)cc(=O)oc2c1 | / | ? | / | / | 10µM* | 3%
COc1ccccc1NS(=O)(=O)c1ccc(N/N=C/c2c(C)nn(-c3ccccc3)c2N2CCCC2)c([N+](=O)[O-])c1 | -3 | 3.3µM* | 19% | 4 | ? | 1%
O=C(O)CCn1c2c(c3ccccc31)C[C@H](NS(=O)(=O)c1ccc(F)cc1)CC2 | / | -4% | / | / | 2% | /
COc1ccc2nc(SCC(=O)NC(C)(C)C)[nH]c2c1 | 8 | 30% | -1% | 56 | -29% | 2%
COc1ccc(C2Nc3ccccc3C(=O)N2Cc2ccco2)cc1COc1ccc([N+](=O)[O-])cc1 (stereo unspecified) | 18 | ? | 0% | 21 | 5.9µM* | -10%
COc1ccc(NC(=S)NC(=O)/C=C/c2ccco2)c(OC)c1 | -2 | -40% | 8% | / | ? | -1%
COC(=O)C1=C(c2ccc(F)cc2OCc2ccccc2)C[C@@H]2CC[C@H]1N2C(=O)NCc1ccc(C(F)(F)F)cc1 | / | / | / | / | / | 0%
CC1CCC(NCC(O)c2ccccc2)CC1 (stereo unspecified) | -3 | / | -2% | -7 | 6.6µM* | 1%
N#CC(C#N)=Cc1cnc(N2CCN(c3ccccc3)CC2)s1 | -2 | / | 0% | -2 | 4% | 0%
SMILES | CHX counter | Pf growth 48h | NS1 inh | Shiga toxin inh | Pf growth 96h | SARS PLpro yeast
COc1ccc(NC(=O)CN(C)S(=O)(=O)c2cccs2)cc1 | 29* | 43% | -4% | 40* | 51% | -13%
O=C(NCc1cccc2ccsc12)c1cccs1 | / | 19% | / | / | 43% | -1%
Cc1c(-c2ccccc2)[n+](=O)c(-c2ccco2)c(C)n1[O-] | -2 | 2% | 1% | 47 | 5.2µM* | 3%
O=C(CSc1ncccc1-c1nc2ccccc2[nH]1)N1CCN(c2ccccc2F)CC1 | 56* | 0% | ? | 54 | 0% | -4%
CCCCCCCCCCCCCCCCCC[N+](C)(C)CCC[Si](OC)(OC)OC | / | -12% | / | / | -2% | /
CC(=O)N1CCN(c2ccc(NC(=O)c3ccccc3Cl)cc2)CC1 | -1 | 20% | 6% | 3 | 88% | -4%
CCCCCCCCOC(=O)C[N+](C)(C)C/C=C(/C)Cl | -1 | 2.6µM* | -1% | 6 | 4.1µM* | -25%
Cc1cccc(NC(=S)N/N=C/c2ccc3c(c2)OCO3)c1 | 49* | 20% | ? | + | -18% | ?
CN(C)c1ccc(-[n+]2c(-c3ccccc3)cc(-c3ccccc3)cc2-c2ccccc2)cc1 | -12 | ? | -41% | -33 | ? | -4%
O=C(Nc1cccc(S(=O)(=O)N2CCCCC2)c1)c1cc2ccccc2o1 | / | ? | / | / | -106% | 1%
Cc1ccc(NC(=O)COC(=O)c2ccn(C)n2)cc1 | 20* | 19% | -13% | 19 | 5% | 5%
Cc1cc(NC(=O)c2ccccc2Oc2ccccc2)no1 | 0 | -9% | -8% | -14 | 128% | -2%
CC(C)=NNc1nc(-c2ccccc2)cs1 | 22* | 35% | ? | 66 | 111% | -37%
CC(C#N)(NC(=O)CN1CCN(S(=O)(=O)c2ccc(Br)cc2Cl)CC1)C1CC1 (stereo unspecified) | / | ? | / | / | ? | -7%
Nc1nc(SCC(=O)Nc2ccc(OCc3ccccc3)cc2)n[nH]1 | 28* | 19% | 2% | 58* | 11% | 0%
COc1ccccc1CNC(=O)[C@@H]1CCCN1S(=O)(=O)c1ccccc1F | -4 | -10% | 3% | 12 | 7% | 0%
Cc1cc(OCc2nnc(SC(C)C(=O)O)n2Cc2ccccc2)ccc1Cl (stereo unspecified) | 0 | 12% | 4% | -7 | ? | 0%
COc1ccccc1/C=C/C=N/n1c(-c2ccncc2)n[nH]c1=S | -2 | -2% | 17% | -3 | 7.4µM* | 21%
CCc1ccc(CN(C)C(=O)c2cc(COc3ccc(-n4cncn4)cc3)on2)cc1 | 19* | 3% | 0% | 45 | 5% | 7%
Cc1ccc(Cn2c(C(=O)NCCCN3CCOCC3)cc3sccc32)cc1 | -4 | 12µM* | 1% | -9 | 116% | -1%
CC(=O)OCC(=O)[C@@]1(O)CC[C@H]2[C@@H]3C[C@H](C)C4=CC(=O)C=C[C@]4(C)[C@H]3[C@@H](O)C[C@@]21C | 1 | 0% | -11% | -6 | 22% | 4%
CCOC(=O)/C(=N\Nc1ncnc2ccccc12)c1ccc(C)cc1 | 18* | 170% | -5% | 23 | 407% | -3%
